# Test results from PubChem BioAssay.
# The source made the active and inactive calls. Unless noted, the rule behind the calls is not given here.
# Tests used:
# [1] = compound effects on lung adenocarcinoma cell viability – A549, calcein-AM fluorescence, 48 h, basal, profiling panel (AID 1162); conditions: higher = more signal; note: test concentration not given here
# [2] = compound effects on differentiated 3T3-L1 adipocyte viability – cell-based, 3T3-L1 adipocytes, calcein-AM fluorescence, 48 h, basal, profiling panel (AID 1163); conditions: 3T3-L1 adipocytes viability, higher = more signal; note: test concentration not given here
# [3] = compound effects on hepatocellular carcinoma cell viability – HepG2, calcein-AM fluorescence, 48 h, basal, profiling panel (AID 1164); conditions: higher = more signal; note: test concentration not given here
# [4] = compound effects on multiple myeloma cell viability – MM1S, calcein-AM fluorescence, 48 h, basal, profiling panel (AID 1165); conditions: higher = more signal; note: test concentration not given here
# [5] = calcein-AM signal in unstimulated myeloma cells – cell-based, calcein-AM fluorescence, 48 h, PK04 Diversity Set, profiling panel (AID 1166); conditions: RPMI8226 myeloma viability, higher = more signal;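 note: cells grown under basal conditions without added stimulus; test concentration not given here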
# [6] = JC-1 mitochondrial signal, unstimulated HepG2 cells – cell-based, JC-1 fluorescence, 24 h, 100 nL compound, profiling panel (AID 1167); conditions: HepG2 mitochondrial potential, higher = more signal; note: test concentration not given here
# [7] = JC-1 mitochondrial signal, unstimulated adipocytes – cell-based, JC-1 fluorescence, 3T3-L1 adipocytes, 24 h, 100 nL compound, profiling panel (AID 1168); conditions: JC-1 mitochondrial fluorescence, higher = more signal, called active from +8 up or from −8 down; note: test concentration not given here
# [8] = JC-1 mitochondrial signal, unstimulated myeloma cells – cell-based, JC-1 fluorescence, RPMI8226, 24 h, 100 nL compound, profiling panel (AID 1169); conditions: JC-1 mitochondrial potential fluorescence, higher = more signal; note: test concentration not given here
# [9] = JC-1 mitochondrial signal, unstimulated MM1S myeloma – cell-based, JC-1 fluorescence, 24 h, 100 nL compound, profiling panel (AID 1170); conditions: MM1S mitochondrial potential, higher = more signal; note: test concentration not given here
# [10] = resazurin metabolic signal in A549 cells – cell-based, resazurin fluorescence, 24 h, PK04 Diversity Set, profiling panel (AID 1171); conditions: A549 viability, higher = more signal, called active from +8 up or from −8 down; note: test concentration not given here
# [11] = resazurin metabolic signal in HepG2 cells – cell-based, resazurin fluorescence, 24 h, PK04 Diversity Set, profiling panel (AID 1172); conditions: HepG2 viability, higher = more signal; note: test concentration not given here
# [12] = budding yeast growth changes without added modifier – OD600, strain BY4716, 24 h, basal condition, primary screen (AID 1173); conditions: S. cerevisiae BY4716 growth, OD600, 24 h; higher = more signal, called active from +8 up or from −8 down
# [13] = viability profiling in MM1S myeloma cells – cell-based, resazurin fluorescence, basal, 24 h, PK04 Diversity Set, profiling panel (AID 1174); conditions: higher = more signal, called active from +8 up or from −8 down; note: test concentration not given here
# [14] = biological target: Dihydroorotate dehydrogenase (quinone), mitochondrial (Plasmodium falciparum (isolate 3D7)) (UniProt Q08210); assay: inhibition of P. falciparum DHODH – biochemical, C-terminal His tag, absorbance 600 nm, primary screen (AID 1175); conditions: PfDHODH enzyme, DCIP absorbance 600 nm; higher = more signal, called active from +8 up or from −8 down;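 note: recombinant parasite enzyme with a five histidine tag at its C terminus; test concentration not given here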
# Dihydroorotate dehydrogenase (quinone), mitochondrial (Plasmodium falciparum (isolate 3D7)), sequence (Q08210 whole entry, looked up): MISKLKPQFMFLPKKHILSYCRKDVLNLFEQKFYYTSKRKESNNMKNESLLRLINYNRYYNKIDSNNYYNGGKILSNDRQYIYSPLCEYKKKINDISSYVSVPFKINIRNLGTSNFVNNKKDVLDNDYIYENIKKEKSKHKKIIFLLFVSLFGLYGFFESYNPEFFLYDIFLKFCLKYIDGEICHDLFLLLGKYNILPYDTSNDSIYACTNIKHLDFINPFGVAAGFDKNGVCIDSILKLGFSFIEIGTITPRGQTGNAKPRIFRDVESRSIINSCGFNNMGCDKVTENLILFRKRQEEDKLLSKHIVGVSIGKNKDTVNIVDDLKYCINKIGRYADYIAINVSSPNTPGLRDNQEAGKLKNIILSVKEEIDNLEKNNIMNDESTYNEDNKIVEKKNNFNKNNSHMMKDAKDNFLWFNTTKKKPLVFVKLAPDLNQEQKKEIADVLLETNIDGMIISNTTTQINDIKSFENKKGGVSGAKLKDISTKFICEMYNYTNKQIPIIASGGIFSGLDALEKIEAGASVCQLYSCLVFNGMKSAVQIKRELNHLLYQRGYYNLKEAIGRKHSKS
# [15] = inhibition of PAO1 biofilm formation – strain PAO1, LB-PBS medium, absorbance 600 nm, primary screen (AID 1176); note: test concentration not given here; conditions: P. aeruginosa PAO1 growth/biofilm, A600, 12 h; higher = more signal
# [16] = growth modulation of vineyard yeast isolate – strain RM11-1a, OD600, basal, 24 h, primary screen (AID 1177);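 note: cultures grown under basal conditions with no added stressor; test concentration not given here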; conditions: S. cerevisiae RM11-1a growth, OD600, 24 h; higher = more signal, called active from +8 up or from −8 down
# [17] = growth of efflux-deficient E. coli DRC39 – strain DRC39, OD650, 24 h, E. coli filamentation inducers, primary screen (AID 1178);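 note: growth measured as culture turbidity by optical density at 650 nm; test concentration not given here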; conditions: E. coli DRC39 acrAB, higher = more signal, called active from +8 up or from −8 down
# [18] = growth of efflux-deficient E. coli DRC39 – strain DRC39, OD650, 48 h, E. coli filamentation inducers, primary screen (AID 1179);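 note: screen aims at cell division blockers that make cells filament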; conditions: E. coli DRC39 delta-acrAB growth, higher = more signal, called active from +8 up or from −8 down
# [19] = viability profiling in RPMI8226 myeloma cells – cell-based, resazurin fluorescence, basal, 24 h, PK04 Diversity Set, profiling panel (AID 1180); conditions: higher = more signal;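 note: RPMI8826 multiple myeloma cell line at 5000 cells per well; test concentration not given here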
# [20] = biological target: E3 ubiquitin-protein ligase XIAP (Homo sapiens) (UniProt P98170); assay: small molecules binding XIAP protein – biophysical, small-molecule microarray, fluorescence 635 nm, primary screen (AID 1181); conditions: higher = more signal;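 note: score merges 667 nm emission and signal to noise over triplicate slides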
# E3 ubiquitin-protein ligase XIAP (Homo sapiens), sequence (P98170 whole entry, looked up): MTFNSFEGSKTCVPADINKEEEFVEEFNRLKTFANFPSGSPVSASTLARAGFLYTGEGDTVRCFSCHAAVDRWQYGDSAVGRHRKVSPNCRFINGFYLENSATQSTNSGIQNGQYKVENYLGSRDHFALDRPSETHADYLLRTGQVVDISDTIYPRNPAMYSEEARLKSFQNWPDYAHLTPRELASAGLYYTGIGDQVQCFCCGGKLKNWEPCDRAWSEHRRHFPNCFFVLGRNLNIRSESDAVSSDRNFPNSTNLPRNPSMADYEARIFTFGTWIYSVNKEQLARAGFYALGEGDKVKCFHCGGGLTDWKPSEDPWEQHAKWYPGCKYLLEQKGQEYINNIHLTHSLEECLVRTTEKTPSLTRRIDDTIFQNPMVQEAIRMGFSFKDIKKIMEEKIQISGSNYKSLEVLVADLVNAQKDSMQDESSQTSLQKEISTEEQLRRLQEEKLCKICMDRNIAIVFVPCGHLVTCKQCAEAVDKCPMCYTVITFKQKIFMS
structure (smiles),measurement,setting,value
O=C1O[C@@H](c2ccccc2)[C@@H](c2ccccc2)N2[C@@H](c3ccc(OCCO)cc3)[C@]3(C(=O)Nc4ccccc43)[C@@H](C(=O)O)[C@H]12,z-score,[1],-0.644
same,z-score,[2],0.624
same,z-score,[3],-0.888
same,z-score,[4],0.243
same,z-score,[5],-0.146
same,z-score,[6],-1.36
same,z-score,[7],-0.174 (inactive)
same,z-score,[8],-0.0788
same,z-score,[9],-1.13
same,z-score,[10],0.225 (inactive)
same,z-score,[11],-0.273
same,z-score,[12],-0.624 (inactive)
same,z-score,[13],0.432 (inactive)
same,composite z-score,[14],-1.09 (inactive)
same,z-score,[15],0.449 (inactive)
same,z-score,[16],-0.66 (inactive)
same,z-score,[17],0.468 (inactive)
same,z-score,[18],-0.513 (inactive)
same,z-score,[19],0.441
same,composite z-score,[20],-0.0339
CCCCC(O)C1C=CC2C(=O)N(c3ccccc3)C(=O)C2N1Nc1ccc(C(C)C)cc1 (stereo not given),z-score,[1],-0.341
same,z-score,[2],-1.52
same,z-score,[3],1.6
same,z-score,[4],-0.603
same,z-score,[5],-0.216
same,z-score,[6],-1.29
same,z-score,[7],-1.04 (inactive)
same,z-score,[8],-0.749
same,z-score,[9],-0.557
same,z-score,[10],-0.762 (inactive)
same,z-score,[11],-0.741
same,z-score,[12],-0.443 (inactive)
same,z-score,[13],-1.1 (inactive)
same,composite z-score,[14],0.119 (inactive)
same,z-score,[15],1.14 (inactive)
same,z-score,[16],0.477 (inactive)
same,z-score,[17],-0.622 (inactive)
same,z-score,[18],0.0644 (inactive)
same,z-score,[19],-0.471
same,composite z-score,[20],0.199
O=C1O[C@H](c2ccccc2)[C@H](c2ccccc2)N2[C@H]1[C@@H](C(=O)NC[C@H](O)c1ccccc1)[C@]1(C(=O)Nc3ccc(C#CCCO)cc31)[C@H]2c1ccc(OCCO)cc1,z-score,[1],1.12
same,z-score,[2],1.25
same,z-score,[3],1.49
same,z-score,[4],-0.156
same,z-score,[5],0.868
same,z-score,[6],-0.274
same,z-score,[7],-0.0786 (inactive)
same,z-score,[8],-0.165
same,z-score,[9],-0.389
same,z-score,[10],-0.0659 (inactive)
same,z-score,[11],-0.468
same,z-score,[12],1.62 (inactive)
same,z-score,[13],-0.0793 (inactive)
same,composite z-score,[14],-1.33 (inactive)
same,z-score,[15],2.31 (inactive)
same,z-score,[16],3.46 (inactive)
same,z-score,[17],0.541 (inactive)
same,z-score,[18],0.721 (inactive)
same,z-score,[19],-0.821
same,composite z-score,[20],0.283
CCCC[C@@H]1C[C@H]1[C@@H](NC(=O)Cc1ccccc1)c1ccc(-c2ccccc2)cc1,z-score,[1],-0.902
same,z-score,[2],-0.12
same,z-score,[3],-0.323
same,z-score,[4],-0.378
same,z-score,[5],-1.48
same,z-score,[6],-0.929
same,z-score,[7],-0.118 (inactive)
same,z-score,[8],0.043
same,z-score,[9],-1.71
same,z-score,[10],0.261 (inactive)
same,z-score,[11],1.21
same,z-score,[12],0.953 (inactive)
same,z-score,[13],0.143 (inactive)
same,composite z-score,[14],0.183 (inactive)
same,z-score,[15],-1.19 (inactive)
same,z-score,[16],0.636 (inactive)
same,z-score,[17],-0.104 (inactive)
same,z-score,[18],0.289 (inactive)
same,z-score,[19],-1.18
same,composite z-score,[20],-0.0351
[N-]=[N+]=Nc1ccccc1[C@@H]1OC(c2ccc(OCCCO)cc2)=N[C@]1(Cc1ccccc1)C(=O)NCC(O)CO (stereo not given in full),z-score,[1],-0.828
same,z-score,[2],0.509
same,z-score,[3],-0.306
same,z-score,[4],-1.94
same,z-score,[5],-1.81
same,z-score,[6],0.307
same,z-score,[7],0.778 (inactive)
same,z-score,[8],-1.15
same,z-score,[9],-0.318
same,z-score,[10],-0.545 (inactive)
same,z-score,[11],0.0381
same,z-score,[12],-2.75 (inactive)
same,z-score,[13],-0.53 (inactive)
same,composite z-score,[14],0.255 (inactive)
same,z-score,[15],-0.291 (inactive)
same,z-score,[16],1.06 (inactive)
same,z-score,[17],2.24 (inactive)
same,z-score,[18],0.783 (inactive)
same,z-score,[19],-0.71
same,composite z-score,[20],0.366
CN(C)C(=O)[C@@]1(CCS(=O)(=O)c2ccccc2)N=C(c2ccc(OCCCO)cc2)O[C@H]1c1ccccc1,z-score,[1],0.0979
same,z-score,[2],0.171
same,z-score,[3],0.568
same,z-score,[4],-0.215
same,z-score,[5],-2.01
same,z-score,[6],-0.104
same,z-score,[7],-0.268 (inactive)
same,z-score,[8],0.331
same,z-score,[9],0.0134
same,z-score,[10],-0.124 (inactive)
same,z-score,[11],0.29
same,z-score,[12],0.26 (inactive)
same,z-score,[13],-0.236 (inactive)
same,composite z-score,[14],-0.431 (inactive)
same,z-score,[15],-0.372 (inactive)
same,z-score,[16],-0.0905 (inactive)
same,z-score,[17],-1.47 (inactive)
same,z-score,[18],-0.732 (inactive)
same,z-score,[19],-0.22
same,composite z-score,[20],-0.0866
C=CCC(OC(C)=O)[C@@H]1[C@@H](N(Cc2ccc(-c3cccc(C(F)(F)F)c3)o2)C(=O)c2ccc(C)cc2)c2cc(OCCCO)ccc2N1C(=O)c1ccc2ccccc2c1 (stereo not given in full),z-score,[1],-0.403
same,z-score,[2],0.821
same,z-score,[3],0.236
same,z-score,[4],0.47
same,z-score,[5],0.966
same,z-score,[6],3.41
same,z-score,[7],0.586 (inactive)
same,z-score,[8],0.102
same,z-score,[9],-0.555
same,z-score,[10],0.462 (inactive)
same,z-score,[11],0.472
same,z-score,[12],0.656 (inactive)
same,z-score,[13],0.845 (inactive)
same,composite z-score,[14],-0.689 (inactive)
same,z-score,[15],-0.124 (inactive)
same,z-score,[16],0.544 (inactive)
same,z-score,[17],-0.0973 (inactive)
same,z-score,[18],0.759 (inactive)
same,z-score,[19],1.37
same,composite z-score,[20],-0.0878
C[C@]1(C(=O)NC2CC2)c2ccccc2C(=O)N(Cc2ccccc2)[C@H]1c1ccc(CO)cc1,z-score,[1],0.395
same,z-score,[2],1.51
same,z-score,[3],-0.577
same,z-score,[4],0.855
same,z-score,[5],-0.655
same,z-score,[6],1.66
same,z-score,[7],0.195 (inactive)
same,z-score,[8],-0.0462
same,z-score,[9],0.263
same,z-score,[10],0.54 (inactive)
same,z-score,[11],-0.0738
same,z-score,[12],-0.886 (inactive)
same,z-score,[13],1.62 (inactive)
same,composite z-score,[14],-0.806 (inactive)
same,z-score,[15],0.553 (inactive)
same,z-score,[16],-1.02 (inactive)
same,z-score,[17],0.809 (inactive)
same,z-score,[18],0.653 (inactive)
same,z-score,[19],1.08
same,composite z-score,[20],-0.234
CN(C)CCCNC(=O)[C@@H]1c2ccccc2C(=O)N(Cc2ccccc2Cl)[C@H]1c1ccc(CO)cc1,z-score,[1],0.904
same,z-score,[2],0.841
same,z-score,[3],0.112
same,z-score,[4],-0.147
same,z-score,[5],-0.872
same,z-score,[6],1.5
same,z-score,[7],0.517 (inactive)
same,z-score,[8],0.114
same,z-score,[9],0.599
same,z-score,[10],0.508 (inactive)
same,z-score,[11],0.248
same,z-score,[12],-0.433 (inactive)
same,z-score,[13],0.608 (inactive)
same,composite z-score,[14],0.411 (inactive)
same,z-score,[15],0.0561 (inactive)
same,z-score,[16],-0.39 (inactive)
same,z-score,[17],0.206 (inactive)
same,z-score,[18],-0.2 (inactive)
same,z-score,[19],0.179
same,composite z-score,[20],-0.02
